In PubChem BioAssay (NCATS):
Several values for one entry are separate records, joined by “and”; a condition that tells them apart may be missing. Equal values may be shown once. Records with an inconclusive call do not appear. Where a call stands in place of a potency, no number is given. Unmarked numbers belong to inactive results. Activity calls are given as the source filed them. Calls come from the whole dose curve; as a rule, active = well fitted inhibition curve with a large enough effect; inconclusive = small, poorly fitted or top-dose-only effect; inactive = flat fitted curve, though single readings scatter.

How the values were obtained:
N140 = assay: qHTS profiling for inhibitors of Plasmodium falciparum proliferation (AID 504749); details: P. falciparum in erythrocytes, SYBR Green DNA, 72 h; series mostly up to 28.7 µM
Outline: (§1)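 SYBR Green fluorescence (ex 485 nm, em 535 nm) reports parasite DNA after 72 h compound exposure of infected red cells at 0.3% parasitemia, 2.5% hematocrit; signal normalized to 0.29 uM artemisinin and vehicle wells.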

P93_24 = assay: as above; details: P. falciparum in erythrocytes, SYBR Green DNA, 72 h; series mostly up to 28.7 µM
Outline: as §1

P94_40 = assay: as above; details: P. falciparum in erythrocytes, SYBR Green DNA, 72 h; series mostly up to 28.7 µM
Outline: as §1

PAD = assay: as above; details: P. falciparum in erythrocytes, SYBR Green DNA, 72 h; series mostly up to 28.7 µM
Outline: as §1

PC15 = assay: as above; details: P. falciparum in erythrocytes, SYBR Green DNA, 72 h; series mostly up to 28.7 µM
Outline: as §1

PC26 = assay: as above; details: P. falciparum in erythrocytes, SYBR Green DNA, 72 h; series mostly up to 28.7 µM
Outline: as §1

PC49 = assay: as above; details: P. falciparum in erythrocytes, SYBR Green DNA, 72 h; series mostly up to 28.7 µM
Outline: as §1

SC27B = assay: as above; details: P. falciparum in erythrocytes, SYBR Green DNA, 72 h; series mostly up to 28.7 µM
Outline: as §1

TAB109 = assay: as above; details: P. falciparum in erythrocytes, SYBR Green DNA, 72 h; series mostly up to 28.7 µM
Outline: as §1

TAB113 = assay: as above; details: P. falciparum in erythrocytes, SYBR Green DNA, 72 h; series mostly up to 28.7 µM
Outline: as §1

TAB165 = assay: as above; details: P. falciparum in erythrocytes, SYBR Green DNA, 72 h; series mostly up to 28.7 µM
Outline: as §1

W2 = assay: as above; details: P. falciparum in erythrocytes, SYBR Green DNA, 72 h; series mostly up to 28.7 µM
Outline: as §1

CRL-7250 [1] = assay: Cytotoxic Profiling of Annotated Libraries Using Quantitative High-Throughput Screening (AID 1296008); details: Five cell lines viability, CellTiter-Glo ATP luminescence, 48-72 h; max response: stronger effect = lower value; note: potency is the fitted concentration of half-maximal effect
Outline: (§2)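 Cells exposed to compounds for 48 or 72 hr at 37 degrees Celsius. Viability read as ATP-coupled luminescence with CellTiter-Glo after 10 min at room temperature.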

HEK293 = assay: as above; details: Five cell lines viability, CellTiter-Glo ATP luminescence, 48-72 h; max response: stronger effect = lower value
Outline: as §2

HaCat [2] = assay: as above; details: Five cell lines viability, CellTiter-Glo ATP luminescence, 48-72 h; max response: stronger effect = lower value
Outline: as §2

KB-3-1 = assay: as above; details: Five cell lines viability, CellTiter-Glo ATP luminescence, 48-72 h; max response: stronger effect = lower value
Outline: as §2

NIH3T3 = assay: as above; details: Five cell lines viability, CellTiter-Glo ATP luminescence, 48-72 h; max response: stronger effect = lower value
Outline: as §2

HACAT [3] = assay: qHTS assay to identify novel small-molecules to repurpose for Merkel cell carcinoma treatment (AID 1296009); details: MCC and control cell lines, CellTiter-Glo viability, 72 h; at 44.8 µM (top of the series) unless noted
Outline: (§3)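 CellTiter-Glo luminescence after 72 hr compound exposure at 37 degree celsius gave cell viability. Libraries NPC and MIPE were run as 8- and 11-point dose responses; RLUs normalized to DMSO (negative) and no-cell (cytotoxicity) controls.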

CRL-7250 [4] = assay: as above; details: MCC and control cell lines, CellTiter-Glo viability, 72 h; at 44.8 µM (top of the series) unless noted
Outline: as §3

HEK293T = assay: as above; details: MCC and control cell lines, CellTiter-Glo viability, 72 h; at 44.8 µM (top of the series)
Outline: as §3
Note: nearly all actives have a fitted effect of over 60% in size.

`NCc1cccnc1` was tested, and the Potency (N140) was “inactive”, the Potency (P93_24) was “inactive” and the Potency (P94_40) was “inactive”. The Potency (PAD) was “inactive”, the Potency (PC15) was “inactive” and the Potency (PC26) was “inactive”. For the same compound, the Potency (PC49) was “inactive”, the Potency (SC27B) was “inactive” and the Potency (TAB109) was “inactive”. For the same compound, the Potency (TAB113) was “inactive”, the Potency (TAB165) was “inactive” and the Potency (W2) was “inactive”. For the same compound, the max response (CRL-7250 [1]) was -13.7%, the max response (HEK293) was -4.51% and the outcome (HaCat [2]) was “inactive”. For the same compound, the max response (KB-3-1) was -3.91%, the max response (NIH3T3) was 3.43% and the outcome (HACAT [3]) was “inactive”.
With `CCCCC1C(=O)NC(=O)N(C2CCCCC2)C1=O` (configuration not stated) the max response (CRL-7250 [1]) was -13.7%, the max response (HEK293) was 0.515% and the outcome (HaCat [2]) was “inactive”. For the same compound, the max response (KB-3-1) was 2.39%, the max response (NIH3T3) was -9.24% and the outcome (HACAT [3]) was “inactive”.
`CCC1(c2cccc(O)c2)CCCCN(C)C1` (configuration not stated) showed a max response (CRL-7250 [1]) of -9.91%, a max response (HEK293) of -2.39% and a max response (HaCat [2]) of -5.66%. It also gave a max response (KB-3-1) of 24.1% and a max response (NIH3T3) of 2.43%.
With `C[C@@H]1O[C@@H](O[C@@H]2C=C3CC[C@@H]4[C@H](CC[C@]5(C)[C@@H](c6ccc(=O)oc6)CC[C@]45O)[C@@]3(C)CC2)[C@H](O)[C@H](O)[C@H]1O` the Potency (CRL-7250 [1]) was 13.3 nM (active), the Potency (HEK293) was 33.5 nM (active) and the Potency (HaCat [2]) was 42.2 nM (active).
`O=C(O)Cc1ccccc1` was tested, and the max response (CRL-7250 [1]) was -22.4%, the max response (HEK293) was -7.97% and the outcome (HaCat [2]) was “inactive”. For the same compound, the max response (KB-3-1) was -2.72%, the outcome (NIH3T3) was “inactive” and the outcome (HACAT [3]) was “inactive”.
For `CNC(C)Cc1ccc2c(c1)OCO2` (configuration not stated), the max response (CRL-7250 [1]) was 4.98%, the max response (HEK293) was -3.37% and the max response (HaCat [2]) was -2.61%. For the same compound, the max response (KB-3-1) was -21.8% and the max response (NIH3T3) was 0.465%.
In the case of `O=c1n(Cl)c(=O)n(Cl)c(=O)n1Cl`, the Potency (N140) was “inactive”, the Potency (P93_24) was “inactive” and the Potency (P94_40) was “inactive”. For the same compound, the Potency (PAD) was “inactive”, the Potency (PC15) was “inactive” and the Potency (PC26) was “inactive”. For the same compound, the Potency (PC49) was “inactive”, the Potency (SC27B) was “inactive” and the Potency (TAB109) was “inactive”. The Potency (TAB113) was “inactive”, the Potency (TAB165) was “inactive” and the Potency (W2) was “inactive”. For the same compound, the outcome (CRL-7250 [1]) was “inactive”, the max response (HEK293) was -82.7% and the outcome (HaCat [2]) was “inactive”. For the same compound, the max response (KB-3-1) was 7.13%, the max response (NIH3T3) was 2.85% and the outcome (CRL-7250 [4]) was “inactive”. For the same compound, the outcome (HACAT [3]) was “inactive”.
In the case of `CCCC[N+]1(C)[C@@H]2CC(OC(=O)[C@H](CO)c3ccccc3)C[C@H]1[C@@H]1O[C@@H]12` (some centres not stated), the max response (CRL-7250 [1]) was -24.5%, the outcome (CRL-7250 [1]) was “inactive” and the max response (HaCat [2]) was -9.09%. For the same compound, the outcome (HaCat [2]) was “inactive”, the max response (KB-3-1) was 6.44% and 1.1% and the max response (NIH3T3) was 4.56% and 3.97%. For the same compound, the outcome (CRL-7250 [4]) was “inactive”, the outcome (HACAT [3]) was “inactive” and the outcome (HEK293T) was “inactive”.
With `ClC1=C(Cl)C2(Cl)C(CBr)CC1(Cl)C2(Cl)Cl` (configuration not stated) the Potency (N140) was “inactive”, the Potency (P93_24) was “inactive” and the Potency (P94_40) was “inactive”. For the same compound, the Potency (PAD) was “inactive”, the Potency (PC15) was “inactive” and the Potency (PC26) was “inactive”. The Potency (PC49) was “inactive”, the Potency (SC27B) was “inactive” and the Potency (TAB109) was “inactive”. The Potency (TAB113) was “inactive”, the Potency (TAB165) was “inactive” and the max response (CRL-7250 [1]) was -0.0053%. For the same compound, the outcome (HEK293) was “inactive”, the outcome (HaCat [2]) was “inactive” and the max response (KB-3-1) was -4.74%. The max response (NIH3T3) was -4.41%, the outcome (HACAT [3]) was “inactive” and the outcome (HEK293T) was “inactive”.
In the case of `C[N+]1(C)[C@@H]2CC[C@H]1CC(OC(=O)C(CO)c1ccccc1)C2` (some centres not stated), the outcome (CRL-7250 [1]) was “inactive”, the outcome (HEK293) was “inactive” and the max response (HaCat [2]) was -1.21%. The max response (KB-3-1) was -14.7% and 4.2%, the max response (NIH3T3) was -5.19% and the outcome (CRL-7250 [4]) was “inactive”. For the same compound, the outcome (HEK293T) was “inactive”.
`CNC(C)Cc1ccccc1OC` (configuration not stated) showed a max response (CRL-7250 [1]) of -10.9%, a max response (HEK293) of -10.8% and a max response (HaCat [2]) of -16.5%. For the same compound, the max response (KB-3-1) was 2.15% and the max response (NIH3T3) was -6.74%.
`C[C@]12CC[C@H]3[C@@H](CCC4=CC(=O)CC[C@@H]43)[C@@H]1CC[C@@H]2O` was tested, and the max response (CRL-7250 [1]) was -5%, the max response (HEK293) was 0.616% and the outcome (HaCat [2]) was “inactive”. The Potency (KB-3-1) was 11.6 µM (active) and 20.6 µM (active), the max response (NIH3T3) was -16.1% and the outcome (HACAT [3]) was “inactive”.
Compound `CCOC(=O)c1ncn2c1CN(C)C(=O)c1c(I)cccc1-2` has a max response (CRL-7250 [1]) of -19.8%, a max response (HEK293) of -11.8% and a max response (HaCat [2]) of -1.53%. It also gave a max response (KB-3-1) of 1.54% and a max response (NIH3T3) of -15.1%.
In the case of `C[C@]12CC[C@H]3[C@@H](CC=C4C[C@@H](O)CC[C@@]43C)[C@@H]1CC[C@@H]2O`, the Potency (N140) was “inactive”, the Potency (P93_24) was “inactive” and the Potency (P94_40) was “inactive”. The Potency (PAD) was “inactive”, the Potency (PC15) was “inactive” and the Potency (PC26) was “inactive”. For the same compound, the Potency (PC49) was “inactive”, the Potency (SC27B) was “inactive” and the Potency (TAB109) was “inactive”. For the same compound, the Potency (TAB113) was “inactive”, the Potency (TAB165) was “inactive” and the Potency (W2) was “inactive”. For the same compound, the max response (CRL-7250 [1]) was -19.9%, the max response (HEK293) was -6.75% and the outcome (HaCat [2]) was “inactive”. The max response (KB-3-1) was -11.4%, the max response (NIH3T3) was 4.53% and the outcome (HACAT [3]) was “inactive”.
With `COP(=S)(OC)Oc1ccc(S(N)(=O)=O)cc1` the outcome (CRL-7250 [1]) was “inactive”, the max response (HEK293) was -8.17% and the outcome (HaCat [2]) was “inactive”. The max response (KB-3-1) was 0.165%, the max response (NIH3T3) was -5.5% and the outcome (CRL-7250 [4]) was “inactive”. For the same compound, the outcome (HACAT [3]) was “inactive”.
With `NC(=O)OCCCc1ccccc1` the Potency (N140) was “inactive”, the Potency (P93_24) was “inactive” and the Potency (P94_40) was “inactive”. The Potency (PAD) was “inactive”, the Potency (PC15) was “inactive” and the Potency (PC26) was “inactive”. The Potency (PC49) was “inactive”, the Potency (SC27B) was “inactive” and the Potency (TAB109) was “inactive”. For the same compound, the Potency (TAB113) was “inactive”, the Potency (TAB165) was “inactive” and the Potency (W2) was “inactive”. For the same compound, the outcome (CRL-7250 [1]) was “inactive”, the max response (HEK293) was 3.07% and the outcome (HaCat [2]) was “inactive”. The max response (KB-3-1) was -19.1%, the outcome (NIH3T3) was “inactive” and the outcome (CRL-7250 [4]) was “inactive”. For the same compound, the outcome (HACAT [3]) was “inactive”.
For `CC1N=C(N)OC1c1ccccc1` (configuration not stated), the max response (CRL-7250 [1]) was -30.4%, the max response (HEK293) was -15.4% and the outcome (HaCat [2]) was “inactive”. The max response (KB-3-1) was -3.1%, the max response (NIH3T3) was -2.85% and the outcome (HACAT [3]) was “inactive [at 92 µM]”.
